In all, about 290,000 compounds went through this assay and about 1,800 (0.62%) were called active. The full list was thinned out, with actives kept by preference. A number with no mark means an inactive call. Cut-off read from the data, not from the text of the source: active = inhibition above about 50%; inactive = the rest.
Test: NOD2 signaling inhibitors, cell-based, luminescence, uHTS, HEK293 (AID 1566)
Settings: HEK293 NOD2/NF-kB luciferase reporter, at 4 µM, active compounds read high

SMILES	inhibition
Cc1ccc(-n2c(C)cc(/C=N/NC(=O)c3ccncc3)c2C)c(C)c1	7%
Cc1ccc(-n2c(C)cc(C3=NNC(=NC4CC4)SC3)c2C)cc1C	-57.3%
Cc1cc2oc3c(c(=O)c2cc1C)C(c1ccc(C(C)C)cc1)N(CCCN1CCOCC1)C3=O (stereo not drawn)	0.6%
O=C(COc1ccccc1)Nc1ccncc1	5.2%
COc1cccc(OC)c1C(=O)Nc1ccc(N2CCN(C(=O)c3ccco3)CC2)cc1	0.8%
CCOc1ccccc1NC(=S)N(CCN(C)C)C(C)c1ccncc1 (stereo not drawn)	-15.1%
O=Nc1c2cc(-c3ccccc3)[nH]nc-2c2ccccc12	-167%
Cc1oc(-c2ccccc2)nc1CSc1nc2c(c(=O)[nH]1)CCC2	30.8%
CCc1nnc(NC(=O)CCC(=O)N2CCN(Cc3ccc(Cl)cc3)CC2)s1	5.9%
CCC(=O)NC(c1ccc(C)cc1)c1ccc2cccnc2c1O (stereo not drawn)	70% (active)
COC(=O)Cc1[nH]n(-c2nc3ccccc3s2)c(=O)c1C(C)=Nc1ccc(Cl)cc1	6.3%
Cc1ccc(C(=O)Nc2cccc(C(F)(F)F)c2)cc1Nc1ccccn1	-0.8%
COc1ccc(CCNC(=O)Nc2cccc([N+](=O)[O-])c2)cc1OC	4.7%
COc1ccc(/C=N/NC(=O)CC#N)cc1Oc1nc(Cl)ncc1F	-4%
Cc1cccnc1Nc1ncnc(N)c1[N+](=O)[O-]	3.6%
O=C(Nc1nncs1)C1COc2ccccc2O1 (stereo not drawn)	-9%
COc1ccccc1OCc1nnc(SCC(=O)N2CCCCC2)o1	-9.8%
Cc1ccc(C#N)c(SCc2nnc(-c3ccc(Cl)cc3)o2)n1	67.8% (active)
Cc1[nH]c2ccc(C(=O)N3CCCCC3)cc2c1C	-56%
Cc1ccc(C)c(C(=O)CN2C(=O)c3ccccc3S2(=O)=O)c1	-15%
CC1(C)N=C(N)N=C(N)N1c1ccc(Oc2ccc(Cl)cc2)c(Cl)c1	58.7% (active)
C/C(=N/NC(=O)CN1CCN(Cc2ccccc2Cl)CC1)c1cccs1	20%
N#CC1=C(SCc2ccccc2)NC(=O)CC1c1cccc(O)c1 (stereo not drawn)	12.9%
COc1ccc(C2C(C(=O)c3ccco3)=C(O)C(=O)N2CCCn2ccnc2)c(OC)c1 (stereo not drawn)	-6.9%
Cc1ccc(-c2nc(CS(=O)CC(=O)NCCCN3CCN(Cc4ccccc4)CC3)c(C)o2)cc1 (stereo not drawn)	28.9%

SMILES	inhibition
C=C(C)C(=O)Oc1ccc(N2C(=O)[C@@H]3C4C=CC(C4)[C@@H]3C2=O)cc1	-1.5%
O=C(Nc1ccccc1)C1COc2ccccc2O1 (stereo not drawn)	-18.8%
O=C(O)c1ccc2c(c1)CCC2	25.5%
O=C(Nc1ccc2snnc2c1)N1CCCCC1	3.3%
Nc1nonc1C(=O)N/N=C/c1ccc(Br)o1	4.7%
COc1ccc(Cc2nnc(SCc3ccc([N+](=O)[O-])cc3)o2)cc1	56.9% (active)
CCCCNC(=S)N/N=C/c1cccc(OCC)c1O	-5.1%
COc1cccc(/C=N/NC(=O)C[n+]2ccccc2)c1O	1%
CCOc1cccc(/C=N/NC(=S)Nc2ccccc2[N+](=O)[O-])c1O	64.7% (active)
Cc1ccc(C(=O)c2cnc3ccccc3c2-c2ccccc2)cc1	50.7% (active)
COc1ccc(NC(=O)c2cc([N+](=O)[O-])ccc2N2CCCCC2)cc1	-14.3%
CCCc1cc(=O)oc2cc(OCC(=O)NCc3ccccn3)ccc12	8.8%
COc1ccc(C(=O)NNC(=O)C(=O)Nc2ccc(C)c(Cl)c2)cc1	1.2%
c1cc[n+](CCC[n+]2ccccc2)cc1	11.7%
CCC1C/C(=C\c2cccnc2)C(=O)/C(=C/c2cccnc2)C1 (stereo not drawn)	94.6% (active)
Cc1ccc(C2=NN(C(=O)CCl)C(c3ccco3)C2)o1 (stereo not drawn)	-44.2%
CCN=C1NN=C(c2cc(C)n(Cc3ccco3)c2C)CS1	82.2% (active)
O=C(Nc1cccc(Cl)c1)c1ccc2c(c1)OCCO2	-169%
O=C(NC1CCCCCCC1)c1cc(F)c(F)cc1Cl	-57.3%
Cc1cc(C(=O)OCC(=O)Nc2cc(S(=O)(=O)N(C)C)ccc2Cl)c2ccccc2n1	10.5%
O=C(Nc1ccc(N2CCOCC2)cc1)c1cnsn1	52.4% (active)
N#CC(c1ccc(Cl)cc1)c1ccc2c(C(F)(F)F)cc(C(F)(F)F)nc2n1 (stereo not drawn)	44.4%
CC(=O)N[C@@H](C)c1nc2ccccc2n1CCCN1CCN(c2nc(-c3ccc(C)cc3)cs2)CC1	44.3%
O=c1c2ccccc2cnn1-c1nc2ccccc2[nH]1	87.6% (active)
CC(=O)Nc1ccc(OS(=O)(=O)c2ccc(Cl)cc2)cc1	12.5%

SMILES	inhibition
COc1ccc2[nH]c(C)c(CCNC(=S)Nc3cccc(C)c3)c2c1	-5.2%
CCOc1ccc(-c2[nH]ncc2-c2ccc(Cl)cc2)c(O)c1	17.2%
COC(=O)c1c(-c2ccccc2)csc1NC(=O)CSc1ncnc2sc(C)c(C)c12	34.6%
Cc1ccc(CCNC(=O)c2cc(-c3ccncc3)nc3ccc(S(=O)(=O)N4CCOCC4)cc23)cc1	-13.8%
OCCN(CCO)CC(O)COc1ccc(C23CC4CC(CC(C4)C2)C3)cc1 (stereo not drawn)	51.5% (active)
CC(=O)Nc1ccc(NC(=O)CSc2nc3nc(-c4cccs4)cc(C(F)(F)F)c3c(=O)[nH]2)cc1	5.7%
N=C(N)SCc1cn(-c2ccccc2)nc1-c1ccc(Br)cc1	8.8%
CCOC(=O)C1=C(c2ccccc2)O/C(=C(/C(=O)OC)C(F)(F)F)S1	5.4%
CCN=C1S/C(=C\c2ccc(-c3cccc(C(=O)O)c3)o2)C(=O)N1CC	-81.2%
CCOc1cc(/C=N/NC(=O)c2cc(C3CC3)[nH]n2)ccc1O	-2.8%
COC(=O)c1sccc1NC(=O)CSc1ccccc1NS(=O)(=O)c1ccccc1Cl	26%
O=C(NCCCNc1ccnc2cc(Cl)ccc12)c1ccccc1F	28.3%
Fc1ccc2nc(Nc3nc4c(F)cc(F)cc4s3)sc2c1	-36.7%
Cc1nc2cc(N3CCCCC3)c(NC(=O)c3ccncc3)cc2c(=O)n1Cc1ccccc1	10.5%
Nc1cc(S(=O)(=O)O)cc([N+](=O)[O-])c1O	8.2%
CC1CC(C)CN(c2ncnc3c2cnn3-c2ccc(Cl)cc2)C1 (stereo not drawn)	27.7%
COc1ccc(C(=O)NCc2ccc(-c3nc4ccccc4s3)cc2)cc1OC	-45.5%
O=C1CCN(C2CCN(Cc3nc(Cc4ccccc4F)no3)CC2)CCN1	5.8%
c1ccc(CNc2ncnc3sccc23)cc1	44.5%
CN=c1scc(-c2ccccc2F)n1/N=C/c1ccc[nH]1	90.4% (active)
Cc1csc(Nc2ccccc2C(F)(F)F)n1	-3.5%
Cc1ccc(-c2nc3n(n2)Cc2ccccc2-3)cc1	-79.2%
COc1cccc(-c2nc3c(c(SCC(=O)N4CCOCC4)n2)Cc2c(CO)cnc(C)c2O3)c1	52.5% (active)
CCCCCCN1C=CC(=C2C(=O)c3ccccc3C2=O)C=C1	-6.6%
CCOC(=O)c1c(NC(=O)CSc2nc3ccccc3c(=O)n2-c2ccc(F)cc2)sc(C(C)=O)c1C	-19.4%

SMILES	inhibition
O=C(NCCN1CCOCC1)c1ccccc1N1C(=O)[C@@H]2Cc3c([nH]c4ccccc34)C(c3ccccc3)N2C1=O (stereo partly drawn)	5.2%
COc1ccc(CCC(=O)NNC(=O)c2cc(Cl)ccc2OC)cc1	-4.6%
Cc1c(/C(O)=C2/C(=O)C(=O)N(CCN(C)C)C2c2ccc(C(C)C)cc2)cnn1-c1ccccc1 (stereo not drawn)	28.4%
Cc1nnc(SCc2nnc(-c3ccc(Cl)cc3)o2)n1-c1ccccc1	-2.6%
CC(OC(=O)C1CCN(S(=O)(=O)c2ccc(Cl)cc2)CC1)C(=O)N1CCc2ccccc21 (stereo not drawn)	-4.3%
COc1ccccc1C(=O)Nc1ccc(C(=O)Nc2ccccc2C(=O)O)cc1	59.6% (active)
Brc1ccc2ncnc(NCc3ccccc3)c2c1	79% (active)
C=CCSc1nc2ccccc2n1Cc1nnc(-c2cccs2)o1	8.9%
Cc1csc2c(NC3CCN(Cc4ccccc4)CC3)ncnc12	34.1%
COc1cccc(/C=N/Nc2ccc(S(=O)(=O)O)cc2)c1O	15.4%
Nc1ccc(-c2nc3ccc(N)cc3[nH]2)cc1	-7%
CC(C)CNC(=O)COC(=O)c1c2c(nc3ccccc13)CCC2	6.3%
COc1cccc(C(=O)NNC(=O)C(=O)Nc2ccc(C)cc2)c1	4.6%
COc1ccc(-c2nn(C)c(=O)c3ccccc23)cc1NC(=O)COc1ccccc1	31.2%
CC(C)C(=O)OCc1cn(-c2ccc(Cl)c(Cl)c2)nn1	10.3%
Cc1nc2ccc(NC(=O)c3ccc(S(=O)(=O)N(C)c4ccccc4)cc3)cc2s1	35.2%
Cc1cc(/C=c2/sc3nc4ccccc4n3c2=O)c(C)n1-c1ccccn1	3.6%
CC1Cc2ccccc2N1c1ncnc2c1nnn2Cc1ccccc1 (stereo not drawn)	9.3%
COc1cc(/C=C/C(=O)OCC(=O)NC2CC2)cc(S(=O)(=O)N2CCc3ccccc32)c1OC	15%
CCOC(=O)CC1C(=O)NCCN1c1nc2c(C)cccn2c(=O)c1/C=C1\SC(=S)N(C(C)CC)C1=O (stereo not drawn)	49%
CCCNC(=O)CCCN1C(=O)c2ccccc2Sc2ncccc21	7.1%
COc1cc(S(=O)(=O)N2CCCCCC2)ccc1-n1cnnn1	7.9%
COc1ccc(NC(=O)N2CCCC(c3nc(-c4ccc(C(C)C)cc4)no3)C2)cc1 (stereo not drawn)	42.1%
